The nature of experiment [1]: qHTS for Inhibitors of the vitamin D receptor (VDR): Hit Validation using a Texas Red Assay (AID 602201). Note: potency is the fitted concentration of half-maximal effect. Particulars: VDR coregulator binding, Texas Red fluorescence polarization, agonist-bound VDR ligand-binding domain; series mostly up to 57.1 µM. The procedure, abridged:
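Fluorescence polarization with 1.5 uM VDR-LBD, LG19078 and 7 nM Texas Red (final). After 2 hours at ambient temperature, read at Ex 595 nm/Em 615 nm.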

The target in experiment [2] is 3',5'-cyclic-AMP phosphodiesterase 4B (Homo sapiens) (UniProt Q07343). The experiment in a line: qHTS Assay for Inhibitors of PDE-IV (AID 607; active = well fitted activation curve with a large enough effect in the main read-out, with a control signal flat, not every such curve was filed as active). The conditions noted are these: HEK293 ACTOne CNG channel cells, membrane potential fluorescence; series mostly up to 22.9 µM. The procedure, abridged: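 ACTOne HEK293 cells carry a modified cAMP-gated CNG channel and express endogenous PDE4; plated 1000 cells/well, compounds up to 22.9 uM final. Membrane-potential dye fluorescence (ex 535/em 590) was read; parental cells received 10 uM forskolin + 100 uM RO 20-1724.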
3',5'-cyclic-AMP phosphodiesterase 4B (Homo sapiens), sequence (Q07343 whole entry, looked up): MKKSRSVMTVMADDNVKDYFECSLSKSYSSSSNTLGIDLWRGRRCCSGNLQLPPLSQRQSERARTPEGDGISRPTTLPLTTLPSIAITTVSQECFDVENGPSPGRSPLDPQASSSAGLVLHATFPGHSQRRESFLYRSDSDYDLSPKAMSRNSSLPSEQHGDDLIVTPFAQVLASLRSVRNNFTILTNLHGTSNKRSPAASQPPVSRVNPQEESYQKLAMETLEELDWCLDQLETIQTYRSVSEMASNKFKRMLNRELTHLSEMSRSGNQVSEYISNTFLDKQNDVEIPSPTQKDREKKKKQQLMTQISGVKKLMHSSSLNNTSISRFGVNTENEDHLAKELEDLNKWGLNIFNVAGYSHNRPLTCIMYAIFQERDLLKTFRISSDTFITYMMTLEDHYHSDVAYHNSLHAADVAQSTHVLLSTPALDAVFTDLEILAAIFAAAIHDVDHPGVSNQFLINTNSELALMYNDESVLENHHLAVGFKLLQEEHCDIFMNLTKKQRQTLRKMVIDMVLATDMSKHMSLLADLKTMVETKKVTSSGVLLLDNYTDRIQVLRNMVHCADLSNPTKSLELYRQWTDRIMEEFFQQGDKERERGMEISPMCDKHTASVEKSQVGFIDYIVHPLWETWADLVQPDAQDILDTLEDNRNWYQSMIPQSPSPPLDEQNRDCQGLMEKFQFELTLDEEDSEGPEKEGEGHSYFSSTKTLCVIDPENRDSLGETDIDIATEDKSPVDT

For experiment [3], the target named is Vitamin D3 receptor (Homo sapiens) (UniProt P11473). The experiment in a line: qHTS for Inhibitors of the vitamin D receptor (VDR): Hit Validation using a Beta-Lactamase Assay (AID 602202). Note: potency is the fitted concentration of half-maximal effect. Particulars: VDR beta-lactamase reporter cells, FRET ratio, cells co-treated with VDR agonist LG190178; series mostly up to 46.1 µM. An outline of the steps: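 Stably transfected HEK293 cells expressing VDR-GAL4 DNA-binding domain fusion with UAS-driven beta-lactamase reporter, activated by agonist LG190178; compounds incubated 18 h, then FRET beta-lactam substrate 2 h; cleaved substrate read at 447 nm emission.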
Vitamin D3 receptor (Homo sapiens), sequence (P11473 whole entry, looked up, the tested form may be a part): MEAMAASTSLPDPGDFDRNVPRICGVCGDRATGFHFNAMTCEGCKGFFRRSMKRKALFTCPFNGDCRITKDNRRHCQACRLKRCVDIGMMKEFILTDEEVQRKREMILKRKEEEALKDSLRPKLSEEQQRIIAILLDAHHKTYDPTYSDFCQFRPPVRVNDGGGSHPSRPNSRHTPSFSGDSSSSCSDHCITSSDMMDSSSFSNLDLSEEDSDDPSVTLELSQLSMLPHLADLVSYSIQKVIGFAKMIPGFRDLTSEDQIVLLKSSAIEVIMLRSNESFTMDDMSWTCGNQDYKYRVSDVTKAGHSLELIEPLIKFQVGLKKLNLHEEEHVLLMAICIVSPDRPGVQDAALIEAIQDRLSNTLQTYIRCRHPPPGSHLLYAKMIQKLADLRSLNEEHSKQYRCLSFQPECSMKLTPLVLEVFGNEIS

Experiment [4] concerns the target Luciferin 4-monooxygenase (Photinus pyralis) (UniProt P08659). The experiment can be described thus: Biochemical firefly luciferase enzyme assay for NPC (AID 624030).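 Note: purified P. pyralis luciferase at 10 nM with luciferin and ATP substrate; nearly all actives have a fitted effect of over 70% in size.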 Particulars: purified P. pyralis luciferase, luminescence, 5 min; series mostly up to 58.6 µM. An outline of the steps: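 Purified P. pyralis luciferase at 10 nM in 50 mM Tris Acetate (final), luminescence read within 5 minutes of enzyme addition to compounds. Activity normalised to PTC124 versus DMSO; concentration-response curves classed by r2, magnitude and activity.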

Molecules are shown by their SMILES. Results filed as inconclusive are left out. The list shows a part of the results. A call without a number means that no potency is given here. Activity calls are given as the source filed them. Unless noted, calls come from the whole dose curve; as a rule, active = well fitted curve in the direction sought with a large enough effect; inconclusive = small, poorly fitted or top-dose-only effect, or another doubt; inactive = no such curve, though single readings can be large; an effect the other way counts as inactive or inconclusive.

Luciferin 4-monooxygenase (Photinus pyralis), sequence (P08659 whole entry, looked up): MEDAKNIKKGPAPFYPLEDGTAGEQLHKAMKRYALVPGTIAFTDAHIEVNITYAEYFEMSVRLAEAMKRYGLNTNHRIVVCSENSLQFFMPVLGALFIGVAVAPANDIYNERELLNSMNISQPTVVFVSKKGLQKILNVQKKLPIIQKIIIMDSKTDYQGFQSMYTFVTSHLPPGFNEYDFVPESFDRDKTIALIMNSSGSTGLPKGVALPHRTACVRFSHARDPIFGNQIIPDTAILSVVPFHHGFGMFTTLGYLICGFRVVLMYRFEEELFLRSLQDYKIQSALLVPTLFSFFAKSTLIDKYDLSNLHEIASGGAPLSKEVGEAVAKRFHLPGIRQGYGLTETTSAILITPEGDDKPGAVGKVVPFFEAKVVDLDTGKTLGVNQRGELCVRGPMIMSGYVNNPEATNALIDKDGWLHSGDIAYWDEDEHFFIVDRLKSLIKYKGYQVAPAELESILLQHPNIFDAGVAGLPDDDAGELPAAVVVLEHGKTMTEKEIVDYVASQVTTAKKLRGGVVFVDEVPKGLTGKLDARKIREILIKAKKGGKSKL

Take `CCCCN1C(=O)C(=Nc2cccc3cnccc23)c2ccccc21`: the Potency entry in experiment [1] was “inactive”.

For the molecule `O=C(NC1CCCCCC1)C(=S)N1CCOCC1`, in experiment [1], the Potency result is “inactive”.

Take `O=[N+]([O-])c1ccccc1-c1ccc(C(=S)N2CCCC2)o1`: in experiment [1], the Potency result was “inactive”.

On to `Oc1ccc(C(=S)N2CCN(c3cccc(Cl)c3)CC2)cc1`, for which the Potency result in experiment [1] was “inactive”.

As to `CC1=NNC(=O)/C1=C\c1cn(-c2ccccc2)nc1-c1ccccc1`, the Potency in experiment [1] was 3.16 µM (active).

On to `c1ccc(-c2nnc3sc(-c4csc5c4CCCC5)nn23)cc1`, for which the Potency in experiment [1] is 22.4 µM (active).

For the molecule `CC(=O)NC1=CC(=O)c2nonc2C1=O`, the Potency in experiment [1] is 3.16 µM (active).

With `O=C1NN(c2ccc(F)c(Cl)c2)C(=O)/C1=C\c1cccc(OC(=O)c2cccs2)c1`, the Potency result in experiment [1] was “inactive”.

With `COc1ccc(C2=CC(=O)N(Nc3ccccc3)C2=O)cc1`, the Potency in experiment [1] was 10 µM (active).

With `O=C(/C=C/c1cc(Br)ccc1O)c1ccco1`, the Potency entry in experiment [1] was “inactive”.

As for `O=C1ON=C(c2ccccc2)/C1=C/c1ccc(O)cc1`, the Potency result in experiment [1] was “inactive”.

Turning to `COc1ccccc1N1C(=O)C=C(Sc2nc(C)cc(C)n2)C1=O`, the Potency in experiment [1] was 14.1 µM (active).

For `Nc1ncnc2c1ncn2[C@@H]1O[C@H](CNCc2ccc(-c3cc(C(F)(F)F)ccc3Cl)o2)[C@@H](O)[C@H]1O`, the Potency entry in experiment [1] was “inactive”.

For `O=C(O)CN1C(=O)/C(=C\c2cc(Br)ccc2OCc2ccc(F)cc2)SC1=S`, the Potency entry in experiment [1] is “inactive”.

On to `COc1ccc(N2C(=O)C(Cl)=C(Oc3cccc(OC)c3)C2=O)cc1`, for which the Potency in experiment [1] was 2.82 µM (active).

`CN1C(=O)C(Cl)(Cl)C(=O)c2ccccc21`: the Potency result in experiment [1] was “inactive”.

As to `Cc1nnc(NC(=O)c2nc(S(=O)(=O)Cc3ccccc3)ncc2Cl)s1`, in experiment [1], the Potency is 22.4 µM (active).

For `Nc1nc(-c2cccc(F)c2)cs1`, the Potency result in experiment [1] was “inactive”.

On to `CCOC(=O)/C(C#N)=C1\C(=O)N(Cc2ccccc2)c2ccccc21`, for which the Potency entry in experiment [1] is “inactive”.

Regarding `O=c1[nH]c(/C=C/c2ccccc2)c([N+](=O)[O-])c(=O)[nH]1`, in experiment [1], the Potency result was “inactive”.

For `O=C(c1cccs1)c1no[n+]([O-])c1C(=O)c1cccs1`, in experiment [1], the Potency is 3.55 µM (active).

With `Cc1ccc(C(=O)NC2(O)C(=O)c3ccccc3C2=O)cc1C`, the Potency result in experiment [1] is “inactive”.

Regarding `COc1cc(/C=C2\C(=O)ON=C2c2ccccc2)cc(Br)c1O`, the Potency entry in experiment [1] is “inactive”.

As to `COc1ccc(OC)c(/C=C/C(=O)c2ccc(Cl)cc2)c1`, the Potency in experiment [1] is 28.2 µM (active).

Turning to `O=c1nc(/C=C/c2cc([N+](=O)[O-])ccc2Cl)cc(C(F)(F)F)[nH]1`, in experiment [1], the Potency was 3.55 µM (active).

Regarding `CCN(CC)c1ccc(C=Nc2ccc(N(C)C)cc2)c(O)c1`, the Potency entry in experiment [1] was “inactive”.

`O=C1Nc2ccc(Br)cc2C1=Nc1cccnc1`: the Potency entry in experiment [1] was “inactive”.

For `CCC(C)(C)n1nnnc1C(c1ccc(O)c(OC)c1)N1CCc2ccccc2C1` (stereo not given), in experiment [1], the Potency was 25.1 µM (active).

Turning to `NC(=O)c1c(N)sc2c1CCCCC2`, the Potency in experiment [1] was 14.1 µM (active).

For the molecule `N#Cc1c(Nc2ccc(Cl)cc2)s[nH]c1=O`, the Potency result in experiment [1] was “inactive”.

Regarding `Cc1cc(Br)cc2c1N(Cc1ccccc1OC(C)C)C(=O)C2=O`, the Potency in experiment [1] is 11.2 µM (active).

Regarding `O=C(CCCSc1ccc(Cl)cc1)Nc1cc(S(=O)(=O)N2CCOCC2)ccc1O`, the Potency in experiment [1] was 7.94 µM (active).

As to `CC(=O)Nc1cccc(C(=O)/C=C/c2ccc(Br)cc2)c1`, in experiment [1], the Potency is 5.62 µM (active).

Turning to `O=S1(=O)C=C(Sc2nnc(-c3ccccc3)o2)c2ccccc21`, the Potency in experiment [1] is 3.16 µM (active).

Turning to `Cc1cc(C(C2C(=O)CC(C)(C)CC2=O)C2C(=O)CC(C)(C)CC2=O)cc(C)c1OC(F)F`, the Potency entry in experiment [1] was “inactive”.

Regarding `NC(=O)c1ccc(N=C2C(=O)Nc3ccc([N+](=O)[O-])cc32)cc1`, the Potency in experiment [1] is 1.41 µM (active).

Take `CCOc1cc(/C=C2/C(=O)ON=C2C)cc(Br)c1O`: the Potency entry in experiment [1] is “inactive”.

In the case of `NS(=O)(=O)c1ccc(NC(=O)c2nc(S(=O)(=O)Cc3ccccc3F)ncc2Cl)cc1`, the Potency in experiment [1] was 3.16 µM (active).

Consider `CCOC(=O)c1c(C2COc3ccccc3O2)csc1NC(=O)c1ccco1` (stereo not given), for which the Potency in experiment [1] was 3.55 µM (active).

For `CCCC/C=C/C(NC(=O)OCc1ccccc1Cl)c1ccccc1` (stereo not given), the outcome in experiment [2] was inactive.

With `O=C(Nc1nc(-c2ccncc2)cs1)C1COc2ccccc2O1` (stereo not given), in experiment [1], the Potency is 7.08 µM (active). In experiment [3], the Potency result was “inactive”.

With `COC1=C(C(=O)O)N2C(=O)[C@@H](NC(=O)C(N)C3C=CCC=C3)[C@H]2SC1` (stereo not given in full), the Potency entry in experiment [4] was “inactive”.

With `Cc1ccc(-c2nc3ccccn3c2Nc2c(C)cccc2C)o1`, the Potency result in experiment [3] was “inactive”.

As for `O=c1[nH]c(/C=C\c2cccc(C(F)(F)F)c2)nc(O)c1[N+](=O)[O-]`, the Potency result in experiment [3] is “inactive”.

For `COC(=O)[C@@]1(Cc2ccc(F)cc2)[C@H]2c3cc(C(=O)N(C)C)n(CC4CC4)c3C[C@H]2CN1C(=O)c1ccccc1`, in experiment [2], the outcome was inactive.

Regarding `O=C(/C=C/c1ccc(Cl)c([N+](=O)[O-])c1)c1cccnc1`, in experiment [1], the Potency is 4.47 µM (active). Moreover, the Potency result in experiment [3] was “inactive”.

For the molecule `COC(=O)[C@@]1(Cc2ccc(OC)cc2)[C@H]2c3cc(C(=O)N4CCCC4)n(CCc4ccccn4)c3C[C@H]2CN1C(=O)c1ccccc1`, the outcome in experiment [2] was inactive.

On to `COC(=O)[C@@]1(Cc2ccc(OC)cc2)[C@H]2c3cc(C(=O)N(C)C)n(Cc4ccc(C)c(F)c4F)c3C[C@H]2CN1C(=O)c1ccccc1`, for which, in experiment [2], the molecule was classed as inactive.

Consider `COC(=O)[C@@]1(Cc2ccc(F)cc2)[C@H]2c3cc(C(=O)N(C)C)n(Cc4ccccc4)c3C[C@H]2CN1C(=O)c1ccccc1`, for which the outcome in experiment [2] was inactive.

Regarding `CC1CCN(C(=S)c2ccc(-c3ccc(Cl)cc3Cl)o2)CC1`, the Potency result in experiment [3] is “inactive”.

In the case of `CCC[C@@H]1CC(C(=O)NC(C2O[C@H](SC)C(OP(=O)(O)O)[C@H](O)[C@H]2O)[C@H](C)Cl)N(C)C1` (stereo not given in full), in experiment [4], the Potency entry is “inactive”.

As for `C[C@@H](NC(=O)OC(C)(C)C)c1nnc(S(=O)(=O)Cc2ccccc2)o1`, the Potency was 11.2 µM (active) in experiment [1] and 23.1 µM (active) in experiment [3].
